# Screening results from PubChem.
# Sampled rows, rich in hits. Any-hit rate of the full collection: about 4.1%.
# ssDAF-12 act – activators of S. stercoralis DAF-12 nuclear receptor; HEK293 ssDAF-12/GRIP1 lit1-tk-luc reporter, luminescence; % of 3 µM dafachronic acid response; AID 652126; actives 1% (n = 370,000); activation, % at 6.8 µM;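 active = activation above the mean over all tested compounds plus 3 SD, cut at about 0.9% in these data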;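 note: 0% = DMSO-only wells and 100% = 3 µM delta7-dafachronic acid wells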
# hcDAF12 agonist – activates DAF-12 receptor from parasite H. contortus; HEK293 hcDAF-12 lit1-tk-luc reporter, luminescence; 0% DMSO, 100% Δ7-dafachronic acid; activation, % at 6.8 µM; actives 1.4% (n = 370,000);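 active = activation above the mean of all tested compounds plus 3 SD, cut at about 5.5% in these data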;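 note: 100% = response to 3 µM Δ7-dafachronic acid high control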
# hgDAF12 agonist – activates the H. glycines DAF-12 receptor ligand-binding domain; HEK293 GAL4-hgDAF12 UAS-luciferase reporter, agonist luminescence; normalized to butyrate control; activation, % at 6.8 µM; actives 1.8% (n = 370,000); AID 687014;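 active = activation above a cutoff set at the mean of all screened compounds plus 3 SD, cut at about 10% in these data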;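 note: 0% = DMSO wells and 100% = sodium butyrate wells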
# DAX1 inh-1 – inhibitors of DAX1 repression of SF-1 activated StAR promoter; inhibition, % at 6.8 µM; HEK293T StAR-luciferase reporter, SF-1/DAX-1 repression relief; actives 1.1% (n = 370,000);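 active = inhibition above the mean over all tested compounds plus 3 SD, cut at about 3.6% in these data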;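 note: 0% = DAX-1 cells with DMSO and 100% = cells lacking DAX-1 with DMSO; higher inhibition means more luminescence from relief of DAX-1 repression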
# DAX1 inh-2 – inhibitors of human orphan nuclear receptor DAX1 (NR0B1). P51843. actives 0.99% (n = 340,000). HEK293 Gal4-DAX1 luciferase reporter, luminescence. AID 504766. inhibition, % at 6.75 µM;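 active = inhibition above the mean over all tested compounds plus 3 SD, cut at about 4.2% in these data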;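 note: 0% = DAX1-transfected cells with DMSO and 100% = empty-vector control cells with DMSO; inhibition shows as a rise in luminescence from relieved DAX1 repression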
# hgDAF12 ag – confirmation of H. glycines DAF-12 agonists. shares compounds with hgDAF12 agonist. HEK293 GAL4-hgDAF12 luciferase reporter, agonist mode; percent of butyrate response. activation, % at 6.8 µM. actives 80% (n = 3,300);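 active = mean activation over triplicate wells above the hit cutoff derived from the earlier primary screen, cut at about 11% in these data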;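 note: 0% = DMSO low control and 100% = 2 mM sodium butyrate high control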
# LXRb DAF12 ctr – activates human LXR-beta, counter-screen for DAF-12 agonists; shares compounds with hgDAF12 agonist; HEK293 Gal4-LXR luciferase reporter, 24 h; activation, % at 6.8 µM; 3,300 tested, under 10 active; AID 743051;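 active = mean activation of the triplicate above a set limit carried over from the primary screen, none filed active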
# Target sequence (P55055 whole entry, looked up, the tested form may be a part): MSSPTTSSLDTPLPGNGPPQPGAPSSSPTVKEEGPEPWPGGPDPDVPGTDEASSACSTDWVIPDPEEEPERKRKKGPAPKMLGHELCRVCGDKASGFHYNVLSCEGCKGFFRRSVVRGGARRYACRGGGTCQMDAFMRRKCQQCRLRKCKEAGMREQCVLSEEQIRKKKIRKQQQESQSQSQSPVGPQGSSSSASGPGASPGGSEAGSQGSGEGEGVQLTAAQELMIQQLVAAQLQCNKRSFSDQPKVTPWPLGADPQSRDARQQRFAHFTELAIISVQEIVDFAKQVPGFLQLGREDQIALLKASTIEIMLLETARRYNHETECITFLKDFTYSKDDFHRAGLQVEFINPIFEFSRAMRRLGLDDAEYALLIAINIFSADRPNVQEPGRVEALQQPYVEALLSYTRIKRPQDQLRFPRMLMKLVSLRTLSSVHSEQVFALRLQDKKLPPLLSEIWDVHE
# * marks the source's active call; other numbers are inactive results; / = no result shown.
SMILES,ssDAF-12 act,hcDAF12 agonist,hgDAF12 agonist,DAX1 inh-1,DAX1 inh-2,hgDAF12 ag,LXRb DAF12 ctr
N#Cc1ccccc1OCc1nnc(-c2ccccc2Br)o1,0,4,15*,2,2,11*,1
Cn1c(SCc2ccccc2Cl)nc2ccccc21,0,2,14*,3,3,15*,1
Cc1nc2ccc(C(=O)Nc3ccc(N(C)C)cc3)cc2s1,-2,-4,-6,0,-3,/,/
CC1=C/C(=N\NC(=O)c2cccs2)CC(C)(C)C1,0,4,17*,1,0,1,0
C=CCN1C(=O)[C@@H](CC(=O)N2CCCC2)[C@]2(C(=O)OCC)CCCCC/C=C/12,-1,0,-3,1,/,/,/
CN(C)/C=N/c1nc(-c2ccc3ccccc3c2)cs1,0,4,18*,2,5.0*,12*,1
O=C(NC1CCCCN(Cc2ccc(Cl)cc2)C1=O)c1cccc(C(F)(F)F)c1 (stereo unspecified),-2,0,-2,-1,/,/,/
COc1ccc(S[C@]2(C(=O)N3CCOCC3)CC(=O)N(P(=O)(OC)OC)[C@@H]2c2ccc(OC)cc2)cc1,-1,-2,-2,-2,/,/,/
O=C(CSc1ccccc1)Nc1ccc(-c2nc3ccccc3[nH]2)cc1,-1,0,16*,2,0,13*,0
CN(C)c1ccc(C=Cc2ccnc3ccccc23)cc1N,-1,2,17*,1,/,10,0
Cc1cccc2sc(NC(=O)c3cc(S(=O)(=O)N(C)C)ccc3N3CCCC3)nc12,-1,1,3,0,0,/,/
COc1ccc(N2Cc3ccccc3C2=O)cc1,0,4,21*,2,-1,16*,1
Cc1ccccc1NC(=O)c1cc2ccccn2n1,1,6.0*,19*,3,2,13*,1
CCN(CC)c1ccc(NC(=O)c2cc3c(C)nn(-c4ccccc4)c3s2)cc1,-2,0,0,-1,/,/,/
CN(C)C=NC(=O)c1cc(C(=O)c2ccc(C(C)(C)C)cc2)c[nH]1,-1,5,14*,4.4*,1,16*,1
O=C(O)CC/C(=C\c1ccccc1[N+](=O)[O-])c1nc2ccccc2s1,-1,0,4,0,-1,/,/
Cc1cccnc1NC(=O)c1ccc2c(c1)OCO2,-1,3,2,1,1,/,/
CCOc1cc(/C=N/NC(=O)Nc2ccccc2)ccc1O,3.8*,6.1*,13*,1,0,11*,0
CCOC(=O)N1CCN(C(=O)C[C@H]2C[C@@]3(C(=O)OC)C(=C[C@H](C(C)(C)C)O[C@@H]3C)N(Cc3ccccc3)C2=O)CC1,-2,-1,-1,-1,/,/,/
Cc1cccc(N=Nc2c(C)nn(-c3ccccc3)c2N)c1C,-1,1,16*,0,0,11*,0
O=C(CSc1nnc(-c2ccccc2)n1Cc1ccco1)Nc1ccc(OCc2ccccc2)cc1,-1,-2,3,-1,/,/,/
COc1ccc(S[C@]2(C(=O)N3CCCC3)CC(=O)N(c3ccc4c(ccn4C)c3)[C@@H]2c2ccc(OC)cc2)cc1,1,2,-3,0,/,/,/
CN(C)c1ccc(C(C#N)c2ccccc2)nn1 (stereo unspecified),2.1*,6.1*,21*,2,0,1,0
O=C(Nc1ccc2sccc2c1)c1cccc(N2C(=O)CCC2=O)c1,0,2,17*,4.2*,1,13*,0
COc1ccccc1C(=O)Nc1ccc2[nH]ncc2c1,-2,0,1,0,2,/,/
SMILES,ssDAF-12 act,hcDAF12 agonist,hgDAF12 agonist,DAX1 inh-1,DAX1 inh-2,hgDAF12 ag,LXRb DAF12 ctr
CCOC(=O)C1=NOC(C(=O)Nc2nccs2)(C(=O)C2CC2)C1 (stereo unspecified),0,3,-1,1,/,/,/
Oc1ccccc1C=NC(N=Cc1ccccc1O)c1ccccc1O (stereo unspecified),0,0,1,0,/,/,/
CCN(C[C@H]1[C@@H](c2ccc(C3=CCCC3)cc2)[C@H](CO)N1C(=O)c1cccnc1)S(=O)(=O)c1ccccc1[N+](=O)[O-],-1,-2,0,0,/,/,/
Cc1ccc(OC(=O)c2ccc3nc(C)sc3c2)cc1,0,1,15*,3,/,17*,1
CC(C)c1ccc(NC(=S)NC2CCCCCC2)cc1,-1,2,16*,2,-1,9,0
CC(=O)Nc1ccc(N=Nc2ccccc2)cc1,-1,5,16*,4.2*,2,15*,1
Cc1nn2cc(-c3ccc(-c4ccccc4)cc3)nc2s1,1,5.7*,15*,2,1,16*,1
COc1ccc(COc2ccc3ccc(=O)oc3c2)cc1,0,3,20*,1,1,14*,1
O=C(Nc1nc2ccc(Br)cc2s1)c1ccco1,1,6.1*,13*,3,1,17*,1
CN(C)c1cccc(C(=O)Nc2nc3ccccc3[nH]2)c1,0,5,15*,2,-3,9,1
Cc1cccc(CCNC(=O)c2cc3ccccn3n2)c1,-1,-2,6,1,/,/,/
COC(=O)[C@]12C[C@H](CC(=O)NCc3cccc(C(F)(F)F)c3)C(=O)N(CCC3=CCCCC3)C1=C[C@H](C(C)C)O[C@@H]2C1CC1,-1,-2,1,-1,/,/,/
O=C(NCCC1=CCCCC1)Nc1ccc2nsnc2c1,0,5.9*,20*,3.8*,3,14*,1
Fc1ccc(/C=N/Nc2nccnc2Cl)cc1,0,4,14*,1,6.1*,6,0
O=C(NCc1ccccc1)c1cc(-c2cccc(O)c2)on1,0,0,18*,2,0,12*,0
Cc1cccc(-c2cnn(-c3ccccc3)c2N)c1,-1,4,6,1,2,/,/
C=CCN1C[C@H](COC(=O)CSc2ccccc2)Oc2cccc(F)c2S1(=O)=O,-1,1,-1,0,/,/,/
COc1cccc(-c2noc(-c3cccnc3)n2)c1,0,2,14*,3,4.2*,15*,1
CCOC(=O)C1(Cc2ccccc2Cl)CCN(C(=O)CN2CCOC2=O)CC1,0,2,17*,2,2,10,0
C/C(N)=C(/C#N)C(=O)CSc1nnc(-c2ccccc2Br)o1,0,3,14*,3.8*,0,17*,1
O=C(Nc1cccc([N+](=O)[O-])c1)Nc1cccc([N+](=O)[O-])c1,-2,-2,0,-1,0,/,/
